Test results from PubChem BioAssay AID1159580 (chemical genetic matrix, 2015).
“And” between values parts separate entries of the source, which are not always exact repeats. Equal entries are not always repeated. About 2,000 (36%) of roughly 5,500 compounds were called active. About 18% were inconclusive and are not listed. No stated cut-off is given here; in the data, active means normalized growth mostly below about 0.91 (no sharp cut-off); inconclusive means no clear call, values can overlap the other calls; inactive means mostly above about 0.92. The list shows a part of the results.

Assay: chemical genetic growth profiling, strain panel (AID 1159580);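 further: tested at 20 µM; growth read once vehicle control cultures reached saturation at 30 °C; 1 = growth at the plate median or of vehicle wells; lower values mean less growth of the strain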
Conditions: S. cerevisiae deletion strains, growth OD

Measured: normalized growth

NC[C@@H]1O[C@H](O[C@@H]2[C@@H](CO)OC(O[C@@H]3[C@@H](O)[C@H](N)C[C@H](N)[C@H]3O[C@H]3O[C@H](CO)[C@@H](O)[C@H](O)[C@H]3N)[C@@H]2O)[C@H](N)[C@@H](O)[C@@H]1O (stereo partly drawn)
inactive: locus YAL021C, strain ccr4, hits give low values 0.996 | locus YAL026C, strain drs2, hits give low values 0.992 | locus YAL030W, strain snc1, hits give low values 0.995 | locus YBL061C, strain skt5, hits give low values 0.995 | locus YBR009C, strain hhf1, hits give low values 0.986 | locus YBR021W, strain FUR4, hits give low values 1.03 | locus YBR023C, strain chs3, hits give low values 0.999 | locus YBR171W, strain sec66, hits give low values 0.973 | locus YBR229C, strain ROT2, hits give low values 0.96 | locus YBR231C, strain swc5, hits give low values 0.992 | locus YBR279W, strain paf1, hits give low values 0.992 | locus YCL011C, strain gbp2, hits give low values 0.985 | locus YCL016C, strain dcc1, hits give low values 0.988 | locus YCL029C, strain bik1, hits give low values 1 | locus YCL061C, strain MRC1, hits give low values 0.953 | locus YCL069W, strain vba3, hits give low values 0.992 | locus YCR088W, strain abp1, hits give low values 0.997 | locus YDL005C, strain med2, hits give low values 0.992 | locus YDL035C, strain GPR1, hits give low values 0.996 | locus YDL040C, strain nat1, hits give low values 0.984 | locus YDL074C, strain BRE1, hits give low values 0.961 | locus YDL101C, strain DUN1, hits give low values 0.98 | locus YDL134C, strain PPH21, hits give low values 1.01 | locus YDL185W, strain tfp1, hits give low values 0.982 | locus YDL192W, strain arf1, hits give low values 0.991 | locus YDR001C, strain nth1, hits give low values 0.995 | locus YDR069C, strain doa4, hits give low values 0.994 | locus YDR101C, strain arx1, hits give low values 0.985 | locus YDR137W, strain rgp1, hits give low values 1.01 | locus YDR159W, strain sac3, hits give low values 0.966 | locus YDR162C, strain NBP2, hits give low values 0.998 | locus YDR195W, strain ref2 0.981 | locus YDR297W, strain sur2, hits give low values 0.992 | locus YDR318W, strain mcm21, hits give low values 1 | locus YDR334W, strain swr1, hits give low values 0.989 | locus YDR335W, strain msn5, hits give low values 0.998 | locus YDR388W, hits give low values 0.992 | locus YDR392W, strain spt3, hits give low values 0.974 | locus YDR502C, strain sam2, hits give low values 0.988 | locus YEL003W, strain gim4, hits give low values 0.986 | locus YEL037C, strain rad23, hits give low values 0.977 | locus YEL061C, strain CIN8 (second series), hits give low values 0.988 | locus YEL061C, strain CIN8, hits give low values 0.985 | locus YER015W, strain faa2, hits give low values 0.995 | locus YER016W, strain bim1, hits give low values 0.989 | locus YER110C, hits give low values 0.994 | locus YER111C, strain swi4, hits give low values 0.988 | locus YER155C, strain BEM2 (second series), hits give low values 0.985 | locus YER155C, strain BEM2, hits give low values 1 | locus YER167W, strain BCK2, hits give low values 1.01 | locus YFR010W, strain ubp6, hits give low values 0.996 | locus YGL078C, strain dbp3, hits give low values 0.995 | locus YGL086W, strain mad1, hits give low values 0.983 | locus YGL167C, strain pmr1, hits give low values 1 | locus YGL173C, strain kem1, hits give low values 0.984 | locus YGL227W, strain vid30, hits give low values 0.999 | locus YGL240W, strain doc1, hits give low values 0.991 | locus YGL248W, strain PDE1, hits give low values 0.969 | locus YGL253W, strain hxk2, hits give low values 0.988 | locus YGR078C, strain PAC10, hits give low values 0.968 | locus YGR135W, strain pre9, hits give low values 1.05 | locus YGR229C, strain SMI1, hits give low values 1 | locus YGR252W, strain gcn5, hits give low values 1.02 | locus YHR013C, strain ard1, hits give low values 0.988 | locus YHR027C, strain rpn1, hits give low values 0.999 | locus YHR030C, strain SLT2, hits give low values 1 and 0.966 | locus YHR079C, strain IRE1 (second series), hits give low values 0.993 | locus YHR079C, strain IRE1, hits give low values 0.974 | locus YHR094C, strain hxt1, hits give low values 0.997 | locus YHR129C, strain ARP1, hits give low values 1 | locus YHR142W, strain chs7, hits give low values 0.983 | locus YHR200W, strain rpn10, hits give low values 0.993 | locus YIL066C, strain RNR3, hits give low values 0.969 | locus YIL073C, strain SPO22, hits give low values 1.07 | locus YIL125W, strain kgd1, hits give low values 0.992 | locus YIR030C, strain dcg1, hits give low values 0.993 | locus YJL092W, strain hpr5, hits give low values 0.993 | locus YJL095W, strain BCK1 (second series), hits give low values 0.992 | locus YJL095W, strain BCK1, hits give low values 0.959 and 0.976 | locus YJL115W, strain asf1, hits give low values 0.984 | locus YJL129C, strain trk1, hits give low values 0.977 | locus YJL134W, strain LCB3, hits give low values 0.999 | locus YJL154C, strain vps35, hits give low values 0.987 | locus YJL164C, strain tpk1, hits give low values 0.948 | locus YJL166W, strain qcr8, hits give low values 0.986 | locus YJL168C, strain set2, hits give low values 0.987 | locus YJL187C, strain SWE1 (second series), hits give low values 0.954 | locus YJL187C, strain SWE1, hits give low values 0.992
